About 83,000 compounds went through this panel and 20% of them were active in at least one assay; those are over-represented in the sample as a whole.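 Cell lines were cultured in 96-well plates, exposed to a single compound concentration, and assessed for percent growth 48 hours later.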 The source made the active and inactive calls. Rule for the calls: active = growth percent below 10; inactive = the rest.

The experiment concerns HCC-2998 colon. Nature of the experiment: NCI-60 one-dose screen, 48 h (100 = growth as untreated, 0 = no growth, -100 = all killed). Particulars: 10 µM unless noted.
Consider `Cc1ccc(C)c(-c2csc(Nc3ccc(C)c(C)c3)n2)c1`, for which the growth is 27.6% (inactive).
Turning to `COc1ccc(-c2nnc(COc3ccc(C(=O)/C=C/c4ccco4)cc3)o2)cc1`, the growth was 98.2% (inactive).
Take `O=C1/C=C/[C@@H](O)[C@@H]2C[C@@H](O)C[C@H]2/C=C/CCCCO1`: the growth is 6.82% (active).
On to `COc1ccc(CCN2C(=O)CCSC2=S)cc1`, for which the growth was 106% (inactive).
Consider `COc1ccc(/C=C/C(=O)c2ccc3cc(OC)c(OC)cc3c2)cc1OC`, for which the growth was 48.6% (inactive).
On to `CC(C)c1ccc(S(=O)(=O)NC(=O)NC2CCCC2)cc1`, for which the growth was 108% (inactive).
As to `CCN1CCN(c2cc(C)c3cc(NC(=O)c4ccc(OC)c(OC)c4)ccc3n2)CC1`, the growth was 81.9% (inactive).
For the molecule `CCOC(=O)c1c2c(c(C)n1Cc1ccc(OC)cc1)-c1oncc1CC2`, the growth is 106% (inactive).
With `COC(=O)/C(=C\c1c(C)[nH]c2ccccc12)S(=O)(=O)c1ccccc1` the figure was 5.21% (active).
For `O=C(NCCCN1CCC(N2CCCCC2)CC1)C1=Cc2cc(Br)ccc2OC1` the value was 20.4% (inactive); for `O=C(Nc1ccc(-c2nc3cc4ccccc4cc3[nH]2)cc1)c1cccc(Br)c1`, 33.1% (inactive).
For `Nc1nc(-c2cnccn2)nn1-c1nc2ccccc2s1` the value was 101% (inactive); for `CCCCN1CCN(c2ccc3nc(-c4ccc5nc(-c6ccc(C(F)(F)F)cc6)[nH]c5c4)[nH]c3c2)CC1`, -84% (active); for `O=C(Nc1ccc(N2CCNCC2)cn1)c1[nH]ncc1Nc1ncnc2sccc12`, 52.6% (inactive).
For the molecule `CCOC(=O)CSc1c(-c2ccccc2)c2cc(Cl)ccc2[nH]c1=O`, the growth was 103% (inactive).
For the molecule `O=C1Nc2ccccc2/C1=C/c1ccc[nH]1`, the growth was 54.7% (inactive).
Turning to `NC(CCc1nc2ccccc2c(=O)[nH]1)C(=O)O` (centres undefined), the growth is 107% (inactive).
Consider `CCCSC1=NC2C(N(CC)C(=O)N2CC)N1/N=C/C=C/c1ccccc1[N+](=O)[O-]` (centres undefined), for which the growth is 15% (inactive).
`COc1cccc(/C(C#N)=C/c2nc3c(N4CCOCC4)nc(Cl)nc3n2C)c1`: the growth was 20% (inactive).
Consider `CN1CCN(Cc2ccc(NC(=O)c3[nH]ncc3Nc3cc(OC4CCCC4)ncn3)cc2)CC1`, for which the growth is 28.7% (inactive).
With `COc1cccc(C(=O)NC(c2ccc(C)cc2)c2cc(Cl)c3cccnc3c2O)c1` (centres undefined), the growth was 7.35% (active).
On to `COc1ccc(-c2nsc3c2NC(=O)CC3c2ccsc2)cc1` (centres undefined), for which the growth is 31.1% (inactive).
With `COc1cc(C2C(C#N)=C(N)OC3=C2C(=O)c2ccccc2C3=O)cc(OC)c1O` (centres undefined) the figure was 45% (inactive); with `CCN(CC)c1cc(C)c2cc(NC(=O)c3cccc(OC)c3)ccc2n1`, 91.3% (inactive); with `CCCCNc1nc(NC(C)(C)C)nc(NC(C)(C)C)n1`, 74.3% (inactive).
For the molecule `CC(=O)n1cc(-c2c[nH]c3ccccc23)c(-c2ccc(Cl)cc2)n1`, the growth is 109% (inactive).
Regarding `COc1cccc(C2=NN3C(C2)c2ccccc2OC3c2ccc(/C=C3\SC(=O)NC3=O)cc2)c1` (centres undefined), the growth was 106% (inactive).
For `COC(=O)/C(CCC=C(C)C)=C1\[C@@H](OC(C)=O)C[C@@]2(C)[C@H]1C[C@@H](O)[C@H]1[C@@]3(C)CC[C@H](NCCCNCCCCNCCCN)[C@@H](C)[C@@H]3CC[C@@]12C` the value was 52.1% (inactive); for `CN1C(=O)N(C)C2Nn3c(s/c(=C\c4ccc(Cl)cc4Cl)c3=O)=NC21` (centres undefined), 86.5% (inactive); for `O=C(Nc1nc2c(s1)CCc1c-2c(Br)n(Cc2ccccc2)c1Br)c1ccccc1`, 99.1% (inactive).
With `S=C1NC2(c3ccccc3)CCC(=S)N2c2ccccc21` (centres undefined), the growth was 127% (inactive).
With `Nc1ccccc1-c1ccc(-c2ccc(Cl)cc2)c2c1[nH]c1ccccc12`, the growth was 86.1% (inactive).
As for `O=C1Nc2ccccc2/C1=C/c1cccs1`, the growth was 91.4% (inactive).
In the case of `OCCNc1nc(Nc2ccc(C3=NN(c4cc(Cl)cc(Cl)c4)C(c4ccc(C(F)(F)F)cc4)C3)cc2)nc(N2CCOCC2)n1` (centres undefined), the growth was 76.3% (inactive).
Take `COc1ccc(-c2nsc3c2NC(=O)CC3c2ccc3c(c2)OCCO3)cc1` (centres undefined): the growth was 33.5% (inactive).
Take `COc1cc(/C=C2\CN(C)C/C(=C\c3cc(CN4CCCCC4)c(O)c(OC)c3)C2=O)cc(CN2CCCCC2)c1O`: the growth is 16.1% (inactive).
For `CCCCOCc1cc(CN2CCN(C)CC2)c(O)c2ncccc12`, the growth was 57.8% (inactive).
Turning to `NCCNc1nc2ccccc2c2c(=O)c3cc(F)cc(Cl)c3sc12`, the growth was 16.2% (inactive).
With `CNC(=O)c1cc(Oc2ccc(CC(=O)Nc3cc(C(C)(C)C)cn3C)cc2)ccn1`, the growth is 103% (inactive).
